High-throughput results from PubChem BioAssay.
In the library only some 3.2% were active in any assay of this set; here they are far more common.
PfGluPho inh = PfG6PD (Plasmodium falciparum) enzyme inhibition; inhibition, % at 20 µM; PfGluPho enzyme, NADPH resazurin-diaphorase fluorescence; actives 0.78% (n = 350,000);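 active means inhibition reaching at least a set limit at 20 µM in the primary screen, cut at about 59% in these data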;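 further: 0% = DMSO wells with substrate and 100% = DMSO wells lacking glucose-6-phosphate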
FAS TE block = FAS thioesterase (human) inhibition. actives 0.67% (n = 360,000). P49327. recombinant FAS-TE, OMFH fluorogenic substrate, fluorescence endpoint. inhibition, % at 15 µM;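 active means compounds whose normalised, plate-corrected inhibition of enzyme fluorescence in the single-dose primary screen is 50% or more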;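 further: 0% = DMSO with enzyme and 100% = substrate without enzyme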
aDG glyco up = alpha-DG glycosylation activation. Pro5-aDG cells, alpha-DG glycosylation AlphaScreen (IIH6); 0% Pro5, 100% B10-LARGE cell signal. actives 0.22% (n = 360,000). AID 624168. activation, % at 10 µM;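 active means activation of at least 8% versus controls, or a plate z-score of at least 8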;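 further: Pro5 are CHO cells carrying HIG-tagged alpha-DG that lacks glycosylation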
CRFR2-BP antag = CRF-BP/CRF-R2 complex antagonism. inhibition, % at 11.8 µM. actives 0.59% (n = 350,000). HEK293 CRF-R2/CRF-BP, CRF-induced calcium fluorescence;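 active means inhibition of the ligand-induced calcium signal above about 50% at the single tested concentration, limit read from the data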
Cardio protect = modulators protecting cardiomyocytes from myocardial damage; H9c2 cardiomyocytes, H2O2 injury protection, ATPLite, 2 h; protection from H2O2 cell death, % at 20 µM; actives 0.63% (n = 360,000); AID 588492;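 active means compounds giving at least 50% protection of heart cells from peroxide-induced death in the single-dose screen, raw or plate-pattern-corrected value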;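 further: 0% = DMSO wells with peroxide and 100% = DMSO wells without peroxide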
CRFBP-R2 agonist = CRF-BP/CRF-R2 complex agonism. HEK293 CRF-R2/CRF-BP, calcium dye fluorescence (FLIPR); percent of saturating CRF peptide response. activation, % at 13.2 µM. actives 0.46% (n = 350,000). AID 588473;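 active means activation of at least 50%, plus an integration ratio under a set limit after plate pattern correction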;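 further: plate controls were neutral control wells without compound for no effect and CRF at EC100 for full effect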
The depositor's hits bear a star; nt = no result given.

SMILES	PfGluPho inh	FAS TE block	aDG glyco up	CRFR2-BP antag	Cardio protect	CRFBP-R2 agonist
Cc1ccc(C(=O)CSC2=C(C#N)C(c3ccco3)CC(=O)N2)c(C)c1 (stereo unspecified)	-2	0	0	-58	-1	57*
NC(=O)c1ccc[n+](CC(=O)c2cccc([N+](=O)[O-])c2)c1	-1	-1	0	26	0	-2
CCCCCC/C(=N/O)c1ccccn1	-8	-171	1	59*	47	-1
COc1cc([N+](=O)[O-])cc(/C=N/NC(=O)c2ccc(C)nc2)c1O	-34	17	0	12	62*	-3
Cc1ccc(NC(=O)Nc2c(Cl)cccc2Cl)cn1	-23	3	0	-75	-9	-1
COc1cc(NC(=O)CSc2nc3c(C)ccc(C)c3cc2C)c(C(=O)O)cc1OC	-17	-4	0	99*	10	0
CCN1C(=O)[C@H]2[C@@H](c3ccc(C(F)(F)F)cc3)N[C@]3(CCCN(Cc4ccc(Cl)cc4)C3=O)[C@H]2C1=O	5	16	0	-11	-6	-1
O=S(=O)(Nc1ccc(-n2cnnn2)cc1)c1ccc(Cl)s1	-9	0	0	13	-1	0
CN(C)c1ccc(CNC(=O)c2cc(S(=O)(=O)N3CCOCC3)cn2C)cc1	13	-4	0	8	2	4
O=S(=O)(NC1c2cccc3cccc(c23)C1Sc1ncccn1)c1ccccc1 (stereo unspecified)	-6	15	0	22	-1	-1
CC(C)(C)OC(=O)NCc1ccc(NC(=O)c2nc[nH]c2C(=O)NCCCNC(=O)c2[nH]cnc2C(=O)Nc2ccc(CNC(=O)OC(C)(C)C)cc2)cc1	-32	0	0	10	52*	3
Cc1ccc(S(=O)(=O)CCC(=O)Nc2cc(Cl)ccc2-n2cncn2)cc1	-4	4	0	50*	5	0
Cc1cc(-c2csc3nc[nH]c(=S)c23)cc(C)c1C	12	12	1	-5	61*	-2
Cc1cc(C)c2c(-n3cccc3)c(C(=O)O)sc2n1	1	-1	0	7	7	0
CCOC(=O)C1CCCN(S(=O)(=O)c2cc3c4c(c2)CCC(=O)N4CCC3)C1 (stereo unspecified)	-2	-8	1	11	-13	-2
Cc1oc2cc([N+](=O)[O-])c(O)c([N+](=O)[O-])c2c1C(=O)c1ccc(Cl)cc1	-18	10	0	38	-11	-2
O=C(Cc1ccccc1)N/N=C/c1cc(Br)cc(Br)c1O	-47	26	0	11	24	12
COC(=O)c1ccc(C2C(C(=O)c3cc4ccccc4o3)=C(O)C(=O)N2CCCN(C)C)cc1 (stereo unspecified)	-2	4	0	114*	7	0
O=C1c2ccccc2NC(c2ccc(-c3ccc(Br)cc3)o2)N1O (stereo unspecified)	-37	-37	0	-9	65*	0
COc1cc([N+](=O)[O-])cc(/C=N/NC(=O)c2ccc(NC(=O)c3ccc(C)cc3)cc2)c1O	-26	11	0	13	17	-1
COC(=O)c1ccc(COC(=O)Cc2n[nH]c(=O)c3ccccc23)cc1	-6	-1	1	8	39	-2
O=C(O)c1ccccc1NC(=O)c1ccccc1Nc1ccccc1	-13	12	0	52*	-5	-1
COc1ccc(NC(=O)CN(C)C(=O)C2=COCCO2)cc1	-5	-4	0	107*	1	2
O=C(CCc1nc2ccccc2c(=O)[nH]1)N1CCN(S(=O)(=O)c2cccc([N+](=O)[O-])c2)CC1	6	-4	0	10	70*	0
CCN(Cc1ccccc1)C(=O)CCS(=O)(=O)c1ccc2c(c1)NC(=O)CO2	5	-4	0	2	0	0
SMILES	PfGluPho inh	FAS TE block	aDG glyco up	CRFR2-BP antag	Cardio protect	CRFBP-R2 agonist
COc1ccccc1NC(=O)c1cc(-c2ccc(OC)c(OC)c2)nc2ccccc12	-3	12	0	-3	57*	0
CCC(COC)NCc1cn(-c2ccc(OC)cc2)nc1-c1cccc(F)c1 (stereo unspecified)	20	10	0	-36	-1	5
Cc1ccc(C(C(=O)NCc2ccccc2)N(Cc2ccco2)C(=O)c2snc(C(N)=O)c2N)o1 (stereo unspecified)	10	8	0	1	61*	0
Cc1nnc(NCc2n[nH]c(=O)c3ccccc23)c2ccccc12	32	-7	0	-16	-11	0
O=[N+]([O-])c1ccc(/C=N/N=C/c2ccc([N+](=O)[O-])o2)o1	60*	-8	-1	-25	-22	6
CN(C)C(=O)c1cc(Cl)ccc1Sc1cc(Cl)ccc1Cl	32	5	0	22	-1	1
Cc1ccc(C(NC(=O)C(C)C)c2cc([N+](=O)[O-])c3cccnc3c2O)cc1 (stereo unspecified)	19	17	0	33	51*	-1
CC(C)C(=O)NC(c1cccs1)c1cc([N+](=O)[O-])c2cccnc2c1O (stereo unspecified)	32	15	0	-5	56*	-2
Cc1ccc2c(CC(=O)Nc3cccc(S(=O)(=O)N4CCOCC4)c3)coc2c1	-5	18	0	0	-7	3
Nc1c(C(=O)c2ccc(Cl)cc2)sc2nsc(SCCN3CCOCC3)c12	12	-15	1	-73	-9	92*
COc1ccc(NC(=O)N(C)[C@H]2C[C@H]3c4[nH]c5ccc(-c6ccc7c(c6)OCO7)cc5c4CCN3C[C@H]2[C@H](C)O)cc1	8	32	0	-4	54*	9
COc1cc(C#N)c(N=C(SCC#N)N2CCOCC2)cc1OC	-3	-2	0	11	2	1
COc1ccc(C2C3=C(CC(C)(C)CC3=O)Nc3c2c(=O)n(C)c(=O)n3C)cc1OC (stereo unspecified)	-5	-4	0	113*	5	2
O=C1C=C(C#Cc2ccccc2)C[C@@H](c2ccc(F)cc2)C1	10	23	0	-2	-30	2
O=c1c(O)c(-c2cccs2)oc2ccccc12	-20	-12	0	-64	30	108*
COc1ccc(NC(=O)Nc2nnc(Cc3ccc(OC)c(OC)c3)s2)cc1	-3	-4	0	3	-2	0
COc1ccc(NC(=O)CCCCC(=O)Nc2ccc(OC)cc2OC)c(OC)c1	-8	-6	0	59*	-3	2
NC(=O)c1cccc(-c2coc3c(C(=O)NCCc4ccccc4)cccc23)c1	nt	12	0	nt	60*	nt
COc1ccc(N=C2SCC(=O)N2C)cc1	-7	-5	0	-22	0	-1
